Compound activity (PubChem BioAssay)
An excerpt weighted towards active compounds, which were near 10% of everything screened.
GPT2 inhibitor: Primary qHTS assay for inhibitors of Glutamate pyruvate transaminase 2 (GPT2); 100,000 compounds, 0.25% hits; Potency, µM (doses to about 57.7 µM), for inactives: top-dose activity change, negative = inhibition, usual class: inhibitors; Recombinant GPT2, coupled pyruvate oxidase/HRP Amplex Red fluorescence; Alanine aminotransferase 2 (Homo sapiens), Q8TD30; also: nearly all actives have a fitted effect of over 60% in size
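Recombinant GPT2 (10ng/uL) with 250uM a-KG and 2mM L-alanine, 30 min at room temperature, in HEPES pH 7.5 buffer. Pyruvate detected by pyruvate oxidase/HRP/Amplex Red fluorescence after 30 min in the dark; AOA (50uM) as positive control.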
NIH3T3 tox: Cytotoxic Profiling in NIH 3T3 Cell Line of Diverse Libraries Using Quantitative High-Throughput Screening; AID 1345082, 2018; Potency, µM (highest dose often 96.7 µM), for inactives: at the top dose activity change, negative = cytotoxicity, actives largely listed as inhibitors; NIH 3T3 viability, CellTiter-Glo ATP luminescence, 48-72 h; 94,000 compounds, 4.3% hits; also: nearly all actives have a fitted effect of over 55% in size
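Viability of NIH 3T3 cells after 48 or 72 hr compound treatment at 37 °C was assessed by CellTiter-Glo, with luminescence imaged following a 10 min room-temperature step.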
FLuc inh: Firefly luciferase inhibition profiling of diverse chemical library using quantitative high-throughput screening | AID 1347043, 2019 | Potency, µM (titrated, usually from 115 µM), most hits filed as inhibitors | purified P. pyralis luciferase, luminescence, biochemical | 76,000 compounds, 2.5% hits | Luciferin 4-monooxygenase (Photinus pyralis), P08659; also: nearly all actives have a fitted effect of over 65% in size
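Purified 10nM P. pyralis luciferase with 10uM D-luciferin and 10uM ATP in 50mM Tris acetate pH 7.5, 10mM Mg acetate, 0.01% Tween-20, 0.05% BSA. qHTS titration; luminescence read by CCD imager.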
hNpr1 antagonist: Natriuretic polypeptide receptor (hNpr1) antagonism - Primary qHTS; HEK293 hNpr1 GloSensor cGMP, ANP-stimulated luminescence; AID 1347048, 2019; 76,000 compounds, 1.6% hits; Potency, µM (series often up to 46.3 µM), inactives show top-dose activity change, negative = inhibition, usual class: inhibitors; calls by dose curve; also: nearly all actives have a fitted effect of over 60% in size
Target sequence (P16066 whole entry, looked up): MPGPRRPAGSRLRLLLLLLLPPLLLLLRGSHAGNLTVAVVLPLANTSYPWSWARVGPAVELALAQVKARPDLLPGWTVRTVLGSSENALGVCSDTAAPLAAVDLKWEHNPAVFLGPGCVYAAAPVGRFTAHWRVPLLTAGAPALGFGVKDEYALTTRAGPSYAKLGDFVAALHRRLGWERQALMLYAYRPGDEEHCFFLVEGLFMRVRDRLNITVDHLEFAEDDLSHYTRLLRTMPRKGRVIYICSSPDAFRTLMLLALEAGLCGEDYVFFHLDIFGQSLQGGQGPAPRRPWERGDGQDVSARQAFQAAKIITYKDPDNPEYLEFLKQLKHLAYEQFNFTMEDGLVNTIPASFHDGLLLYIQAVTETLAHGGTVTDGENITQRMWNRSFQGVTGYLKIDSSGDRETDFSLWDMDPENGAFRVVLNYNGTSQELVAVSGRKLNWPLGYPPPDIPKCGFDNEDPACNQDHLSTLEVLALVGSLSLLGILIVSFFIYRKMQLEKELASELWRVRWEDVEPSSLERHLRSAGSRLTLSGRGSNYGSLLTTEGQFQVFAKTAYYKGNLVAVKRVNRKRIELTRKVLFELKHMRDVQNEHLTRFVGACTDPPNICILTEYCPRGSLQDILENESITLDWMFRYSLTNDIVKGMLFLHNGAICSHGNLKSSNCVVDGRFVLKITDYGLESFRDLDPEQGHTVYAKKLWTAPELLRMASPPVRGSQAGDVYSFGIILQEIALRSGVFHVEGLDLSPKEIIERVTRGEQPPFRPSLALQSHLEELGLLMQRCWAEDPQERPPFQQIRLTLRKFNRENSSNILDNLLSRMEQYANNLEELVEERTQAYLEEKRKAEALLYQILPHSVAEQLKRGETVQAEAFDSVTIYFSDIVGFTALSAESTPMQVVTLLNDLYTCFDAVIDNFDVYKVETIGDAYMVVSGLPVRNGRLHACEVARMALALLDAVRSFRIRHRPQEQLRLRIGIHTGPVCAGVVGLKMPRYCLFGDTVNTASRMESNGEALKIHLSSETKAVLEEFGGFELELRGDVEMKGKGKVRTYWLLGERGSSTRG
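HEK293 cells stably expressing human Npr1 and cGMP GloSensor pGS-40F, loaded 2 h with 2% GloSensor reagent, given compound 30 min at room temperature. Luminescence read before and 20 min after 0.1 nM hNppA.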
HEK293 tox: Cytotoxic Profiling in HEK 293 Cell Line of Diverse Libraries Using Quantitative High-Throughput Screening; AID 1345083, 2018; HEK 293 viability, ATP luminescence (CellTiter-Glo), 48-72 h; 94,000 compounds, 6.6% hits; Potency, µM (doses to about 115 µM), without a hit: at the highest dose activity change, negative = cytotoxicity, usual class: inhibitors; also: nearly all actives have a fitted effect of over 60% in size
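Cells seeded first (HEK 293, 250 cells/well), then compound added by pintool. Incubation ran 48 or 72 hr at 37 degree Celsius. CellTiter-Glo was added and luminescence imaged after 10 min at room temperature.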
Numbers without * were called inactive; [ ] = dose if it differs, or a comment. Unless noted, calls follow the shape of the dose curve; as a rule, active = well fitted curve in the direction sought with a large enough effect; inconclusive = small, poorly fitted or top-dose-only effect, or another doubt; inactive = no such curve, though single readings can be large; an effect the other way counts as inactive or inconclusive. % is scaled to controls: 0 for no effect and ±100 for the full control effect; potency is read from the fitted curve at half-maximal effect.

How did CC(C)c1nc2c(c(-c3ccc(O)cc3)n1)CN(Cc1ccc(N(C)C)cc1)CC2 do in these assays?
GPT2 inhibitor: inactive; NIH3T3 tox: -29.3%; FLuc inh: inactive; hNpr1 antagonist: 8.4%; HEK293 tox: 79.4µM*

How did Cc1ccc(NC(=O)NCCc2ncc(C)n2CC2CC2)cc1C do in these assays?
GPT2 inhibitor: inactive; NIH3T3 tox: inconclusive; FLuc inh: inactive; hNpr1 antagonist: -22.8%; HEK293 tox: inconclusive

How did O=c1[nH]c(N2CCOCC2)nc2c1CCN(Cc1cc(F)c(F)c(F)c1)CC2 do in these assays?
GPT2 inhibitor: inactive; NIH3T3 tox: -6.8%; FLuc inh: inactive; hNpr1 antagonist: -12.2%; HEK293 tox: -12.7%

Results for Cc1noc(C)c1S(=O)(=O)NCC1(COc2ccc(C(F)(F)F)cn2)C[C@@H](O)[C@@H](O)C1 (some centres undefined) ?
GPT2 inhibitor: inactive; NIH3T3 tox: inactive; FLuc inh: inactive; hNpr1 antagonist: 3.6%; HEK293 tox: -0.9%

Results for Cc1ccc(CN2Cc3[nH]cnc3C[C@H]2c2nc(-c3ccc4ccccc4c3)no2)cc1 ?
GPT2 inhibitor: -4.8%[88.5 µM]; NIH3T3 tox: 44.7µM*; FLuc inh: 63.1µM*; hNpr1 antagonist: -27.1%[70.6 µM]; HEK293 tox: 63.1µM*

What do the screens show for `Cc1ccc(Nc2ccnc(N3CCCC(C(=O)NCC4CC4)C3)n2)cc1` (centres undefined)?
GPT2 inhibitor: inactive; NIH3T3 tox: 35.5µM*; HEK293 tox: 35.5µM*

Results for c1cc2c(cc1OC1CNC1)OCO2 ?
GPT2 inhibitor: inactive; NIH3T3 tox: -4.9%[174 µM]; HEK293 tox: -5.2%[230 µM]

How did O=C(c1cc(Cl)ccc1F)N1CCCC(n2cc(-c3nc(-c4ccccc4)no3)nn2)C1 (centres undefined) do in these assays?
GPT2 inhibitor: inactive; NIH3T3 tox: inconclusive; FLuc inh: inconclusive; hNpr1 antagonist: 15.8µM*; HEK293 tox: 31.6µM*

What do the screens show for `CCOC(=O)C1CCCN(C(=O)C2CC(c3ccc(CC)cc3)CN(C(=O)c3ccoc3)C2)C1` (centres undefined)?
GPT2 inhibitor: 1.7%; NIH3T3 tox: inconclusive; FLuc inh: inactive; hNpr1 antagonist: 0.2%; HEK293 tox: 44.7µM*

How did CC(=O)Nc1ccc(NC(=O)c2c(C)oc3ccn(Cc4ccc(F)cc4)c(=O)c23)cc1 do in these assays?
GPT2 inhibitor: -2.7%; NIH3T3 tox: -12.9%; FLuc inh: inactive; hNpr1 antagonist: -4.4%; HEK293 tox: inconclusive

How did O=C(Nc1cnc(-c2cccc(Cl)c2)nc1)c1ccc(F)cc1Cl do in these assays?
GPT2 inhibitor: 1.7%; NIH3T3 tox: inconclusive; FLuc inh: 11.2µM*; hNpr1 antagonist: inconclusive; HEK293 tox: inconclusive

Results for COc1cccc(-c2cc3c(ccn3C(C)C)c(C(=O)NCc3c(C)cc(C)[nH]c3=O)n2)c1 ?
GPT2 inhibitor: inactive; NIH3T3 tox: inconclusive; FLuc inh: inactive; hNpr1 antagonist: -0.6%; HEK293 tox: inconclusive

Results for O=C([C@@H]1C[C@H](Oc2ccccc2)CN1C(=O)c1ccccn1)N1CCOCC1 ?
GPT2 inhibitor: 4.8%; NIH3T3 tox: 3.1%; FLuc inh: inactive; hNpr1 antagonist: -0.8%; HEK293 tox: inactive

What do the screens show for `Cc1nnc2ccc(N3CCN(C(=O)Cc4ccccc4Cl)CC3)nn12`?
NIH3T3 tox: inconclusive; HEK293 tox: -25.3%

What do the screens show for `CC(O)CN1CCC(=O)N(C2CCCC2)Cc2ccccc21` (centres undefined)?
NIH3T3 tox: inconclusive; HEK293 tox: -28.7%

What do the screens show for `COCCOC1CCN(C(=O)c2cn[nH]c2-c2ccc(F)cc2)CC1`?
GPT2 inhibitor: 3.0%; NIH3T3 tox: -9.7%; FLuc inh: inconclusive; hNpr1 antagonist: 6.2%; HEK293 tox: 10.7%

How did COc1ccc(-c2cc(N3CCCC(NC(=O)c4ccc(C(F)(F)F)cc4)C3)n[nH]2)cc1 (centres undefined) do in these assays?
GPT2 inhibitor: inactive; NIH3T3 tox: 44.7µM*; FLuc inh: inactive; hNpr1 antagonist: -25.4%; HEK293 tox: inconclusive

Results for O=C1CN(C(=O)c2csc3nc(-c4ccc(C(F)(F)F)cc4)cn23)CCCN1 ?
GPT2 inhibitor: -3.5%; NIH3T3 tox: inconclusive; FLuc inh: 7.94µM*; hNpr1 antagonist: inconclusive; HEK293 tox: 44.7µM*

Results for COc1ccc(CCNC(=O)C2CCCCC(=O)N2C)cc1OC (centres undefined) ?
GPT2 inhibitor: 4.1%; NIH3T3 tox: -9.9%; FLuc inh: inactive; hNpr1 antagonist: 0.6%; HEK293 tox: 8.5%

What do the screens show for `Cc1nc(CN2Cc3nc(-c4cc5ccccc5o4)ccc3OCC2=O)cs1`?
GPT2 inhibitor: -13.2%[88.5 µM]; NIH3T3 tox: inconclusive; FLuc inh: inconclusive; hNpr1 antagonist: inconclusive; HEK293 tox: 63.1µM*

How did O=C(N[C@H]1CO[C@H]2[C@@H]1OC[C@@H]2Nc1nccc(-c2ccc(-c3ccccc3)cc2)n1)c1ccccc1 do in these assays?
GPT2 inhibitor: -3.1%; NIH3T3 tox: inconclusive; FLuc inh: inactive; hNpr1 antagonist: inconclusive; HEK293 tox: 10µM*

How did COc1ccc(OCC2CCCN(C(=O)c3cn(C4CCCCC4)nn3)C2)cc1 (centres undefined) do in these assays?
GPT2 inhibitor: inconclusive; NIH3T3 tox: inconclusive; FLuc inh: 31.6µM*; hNpr1 antagonist: -3.4%; HEK293 tox: inconclusive

What do the screens show for `Cc1ccc(NC(=O)CCn2ccn3nc4c(c3c2=O)CCCC4)cc1C`?
GPT2 inhibitor: inactive; NIH3T3 tox: -16.8%; FLuc inh: inactive; hNpr1 antagonist: -17.4%; HEK293 tox: inconclusive

Results for c1ccc(CCn2cnc3cccnc32)cc1 ?
GPT2 inhibitor: -8.5%[88.5 µM]; NIH3T3 tox: -29.0%[174 µM]; FLuc inh: 39.8µM*; hNpr1 antagonist: -1.8%[70.6 µM]; HEK293 tox: -25.6%[230 µM]

What do the screens show for `Cc1ccc(-n2c(C3CCN(C(=O)c4ccc(C#N)cc4)CC3)n[nH]c2=O)cc1`?
GPT2 inhibitor: -29.0%; NIH3T3 tox: 35.5µM*; FLuc inh: inactive; hNpr1 antagonist: 8.0%; HEK293 tox: -12.3%
